Several values for one entry are separate records, joined by “and”; a condition that tells them apart may be missing. Equal values may be shown once. Records with an inconclusive call do not appear. A number with no mark means an inactive call. The call rests on the fitted dose curve; in most records, active means well fitted inhibition curve with a large enough effect in the signal ratio, with a control signal flat (not every such curve was filed as active); inconclusive means small, poorly fitted or top-dose-only effect, or effect the other way, or a change in a side signal; inactive means flat fitted curve, though single readings scatter; the % refers to the signal ratio.
On the % scale 0 is the no-effect control and ±100 the full control effect.

The target of the test is Thyroid hormone receptor beta (Homo sapiens) (UniProt P10828). Put plainly: qHTS assay for small molecule antagonists of thyroid hormone receptor beta signaling (AID 588547).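 Further: cells stimulated with 0.4 nM T3 agonist during compound exposure; series mostly up to about 77 µM.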 The following applies: TR-UAS-bla HEK293, beta-lactamase ratio, antagonist mode, 18 h. In short, it runs like this: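 TR-UAS-bla GripTite HEK293 cells in 2% charcoal/dextran FBS medium; compounds 0.59 nM to 92 uM with T3 at 0.4nM final, 18 h at 37 C. Beta-lactamase read by CCF4 fluorescence (460/530 nm); Hill fits gave IC50 and efficacy.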
Sequence of Thyroid hormone receptor beta (Homo sapiens) (P10828 whole entry, looked up): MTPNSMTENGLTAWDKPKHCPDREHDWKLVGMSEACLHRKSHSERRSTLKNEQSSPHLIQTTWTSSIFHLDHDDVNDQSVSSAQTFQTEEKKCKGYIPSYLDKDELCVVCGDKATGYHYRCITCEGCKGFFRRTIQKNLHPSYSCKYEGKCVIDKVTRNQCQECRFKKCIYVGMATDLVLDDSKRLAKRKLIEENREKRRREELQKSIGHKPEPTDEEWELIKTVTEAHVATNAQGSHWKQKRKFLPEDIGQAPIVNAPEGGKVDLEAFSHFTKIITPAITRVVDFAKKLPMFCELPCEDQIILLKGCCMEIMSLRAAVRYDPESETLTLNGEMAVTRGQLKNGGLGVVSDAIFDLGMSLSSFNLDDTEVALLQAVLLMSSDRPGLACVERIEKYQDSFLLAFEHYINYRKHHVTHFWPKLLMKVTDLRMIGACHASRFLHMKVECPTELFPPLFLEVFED
Background: Quantitative high-throughput screening tests each substance at several concentrations.
Take `CCNc1nc(Cl)nc(NC(C)C)n1`: the activity change % (negative = inhibition) was -11.1% and -4.42%.
As for `ClC1=C(Cl)C2(Cl)C3C4CC(C5OC45)C3C1(Cl)C2(Cl)Cl` (configuration not stated), the activity change % (negative = inhibition) was -28.8%.
Consider `ClC(Cl)=C(c1ccc(Cl)cc1)c1ccc(Cl)cc1`, for which the activity change % (negative = inhibition) is 0.649% and 24.3% and -8.25%.
Turning to `ClC1=C(Cl)C2(Cl)C3C4C=CC(C4)C3C1(Cl)C2(Cl)Cl` (configuration not stated), the activity change % (negative = inhibition) is -26.2%.
In the case of `COC(=O)NC(=S)Nc1ccccc1NC(=S)NC(=O)OC`, the activity change % (negative = inhibition) was 1.37% and 13.1%.
For the compound `COP(=S)(OC)Oc1ccc([N+](=O)[O-])cc1`, the activity change % (negative = inhibition) is -2.23% and 4.43%.
On to `O=S1OCC2C(CO1)C1(Cl)C(Cl)=C(Cl)C2(Cl)C1(Cl)Cl` (configuration not stated), for which the activity change % (negative = inhibition) is -1.54%.
With `C=CCc1ccc(OC)cc1`, the activity change % (negative = inhibition) is -7.69%.
The same measure for `ClC1=C(Cl)C2(Cl)C3C(Cl)C=CC3C1(Cl)C2(Cl)Cl` (configuration not stated): -18.9%; for `CNC(=O)O/N=C/C(C)(C)SC`: -3.92% and 16.1% and 0.362%; for `c1ccc(N=Nc2ccccc2)cc1`: 5.03% and -8.04%.
Regarding `CCc1cccc(CC)c1N(COC)C(=O)CCl`, the activity change % (negative = inhibition) is -17.8% and -7.56%.

(Values after PubChem BioAssay (NCATS).)
